In PubChem BioAssay AID463190 (Sanford-Burnham Center for Chemical Genomics, 2010):
About 7,300 (2.2%) of roughly 330,000 compounds were called active. The full list was thinned out, with actives kept by preference. Values without a mark were called inactive.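 Rule for the calls: active = inhibition of at least 40%; inactive = the rest.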

Assay: growth inhibition of tim10-1 ts yeast – luminescence, uHTS, primary screen (AID 463190);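 note: mutant grown at 25 °C; 0% = DMSO wells with yeast and 100% = wells holding no yeast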
Conditions: S. cerevisiae tim10-1 ts strain growth, BacTiter-Glo, 24 h; at 20 µM; active compounds read high

Compared with O=C(Nc1ccc(-n2cccn2)cc1)C1CCN(Cc2ccsc2)CC1, O=C(Cc1ccccc1)NC(=S)Nc1ccc(N2CCCCC2)cc1 is higher in inhibition: -13.1% for the first, 38.6% for the second.

Going from Cc1nn(C(=O)c2ccoc2C)c(N)c1-c1ccccc1 to Cc1cc(C(=O)Nc2c(C)nn(Cc3ccccc3)c2C)on1, the inhibition falls from 2.61% to 1.72%.

Compared with O=C(O)CCCC(=O)N1N=C(c2ccco2)CC1c1ccco1 (stereo unspecified), O=C(c1ccco1)N1CCN(C(=O)c2cc(-c3ccccc3F)no2)CC1 is higher in inhibition: -34.5% for the first, 26% for the second.

Compared with CCOc1cc(C)ccc1OCc1nnc(SCC(=O)Nc2cccc(C(=O)O)c2)n1-c1ccccc1, CCOc1ccccc1-n1c(SCC(=O)NCc2ccco2)nnc1-c1ccncc1 is higher in inhibition: 4.93% for the first, 8.51% for the second.

Going from COc1cc(SC)ccc1C(=O)N(Cc1ccccc1)c1ccccc1 to COc1cc(SC)ccc1C(=O)NCCOc1ccccc1Cl, the inhibition falls from 26.9% to 20%.

First: Cc1cc(C)n(CCNCc2c(C(=O)N3C[C@@H](C)O[C@@H](C)C3)nc3ccc(Cl)cn23)n1
Second: Cc1cc(C)nc(SCC(=O)c2ccc(Cl)cc2)n1
The inhibition of the first is lower: 5.77% for the first, 7.83% for the second.

First: Cc1cc(C)nc(SCC(=O)N(C)C)n1
Second: CCOC(=O)C1=C(C)NC(=O)N(C(C)=O)C1c1ccc(Cl)cc1 (stereo unspecified)
The inhibition of the first is lower: 9.12% for the first, 26.5% for the second.

First: COCCCn1c(SCc2cccc(OC)c2)nc2cc(OC)c(OC)cc2c1=N
Second: CCOC(=O)C1(CCOc2ccccc2)CCN(Cc2cc(OC)cc(OC)c2)CC1
The inhibition of the first is lower: 28.6% for the first, 30.7% for the second.

Going from COc1ccc(N(CC(=O)N/N=C/c2cccs2)S(=O)(=O)c2ccc(OC)c(OC)c2)cc1 to COc1ccc(-c2ccc3nnc(SCC(=O)Nc4ccc(NC(C)=O)cc4)n3n2)cc1, the inhibition falls from 11.7% to -13%.

Going from NC(=O)N/N=C\c1cccs1 to CC1=NNC(=O)C1CC(=O)N/N=C/c1ccncc1 (stereo unspecified), the inhibition rises from -3.46% to 7.67%.

Compared with CCCCN(C)CCNC(=O)C1CCCN(S(=O)(=O)c2cccc3nsnc23)C1 (stereo unspecified), CC(=O)c1cccc(NC(=O)C2CCCN(S(=O)(=O)c3cccc4nonc34)C2)c1 (stereo unspecified) is lower in inhibition: 8.01% for the first, -2.16% for the second.

First: COc1ccc(/C=C2/C(=O)N(c3ccccc3)N=C2C)c(OC)c1
Second: Cc1sc2c(c1C)c(=O)n(-c1ccccc1)c1nncn21
The inhibition of the first is higher: 28.4% for the first, 20.4% for the second.

First: COc1cc(/C=C/C2=CC(C)(C)NC(=S)N2)cc(OC)c1OC
Second: COc1cccc(C(=O)Oc2cc(C)[nH]c(=O)c2[N+](=O)[O-])c1
The inhibition of the first is higher: 16.4% for the first, -4.85% for the second.

First: O=C(Cc1ccccn1)c1ccc(O)cc1O
Second: Cc1nn(Cc2ccc(F)cc2)c(C)c1NC(=O)c1cccnc1Cl
The inhibition of the first is higher: 4.18% for the first, -0.56% for the second.

Compared with CCOC(=O)C1(S(=O)(=O)c2ccc(Cl)cc2)CCN(Cc2ccccc2)CC1, CCOC(=O)c1[nH]c2c(c1-c1ccccc1)C(=O)CC(c1ccc(Cl)cc1)C2 (stereo unspecified) is lower in inhibition: 39.5% for the first, 11.7% for the second.

First: O=S(=O)(c1ccc(Br)cc1)c1nc(-c2ccccc2)oc1N1CCOCC1
Second: CC(=O)Nc1ccc(S(=O)(=O)Nc2ccc(N3CCCCC3)cc2)cc1
The inhibition of the first is higher: 19.8% for the first, 3.03% for the second.

Going from O=C1COc2ccc(C(=O)CSc3ccc(Br)cc3)cc2N1 to Cc1cc(Br)ccc1SCC(=O)OCC(=O)NCc1ccc2c(c1)OCO2, the inhibition rises from 14% to 28%.

Going from CCCn1c(SCC(=O)Nc2ccc(C)c(S(=O)(=O)N3CCOCC3)c2)n[nH]c1=O to Cc1ccc(C)c(N2CCN(S(=O)(=O)c3ccc4c(c3)oc(=O)n4C)CC2)c1, the inhibition rises from 11.7% to 27.4%.

First: Fc1cccc(CSc2nnc3ccc(-c4ccncc4)nn23)c1
Second: N#Cc1ccc(CSc2nnc3ccccn23)cc1
The inhibition of the first is lower: 16.3% for the first, 21.5% for the second.

First: Cc1oc(C(N)=O)cc1COc1ccc(C(N)=O)cc1
Second: Cc1ccccc1OCC(=O)NCC(=O)OCC(=O)c1ccc2ccccc2c1
The inhibition of the first is lower: -9.15% for the first, 18.3% for the second.

Going from CCOc1cc(C(=O)Nc2ncccn2)cc(OCC)c1OCC to CCOc1cc2c(Cl)ncnc2c(OCC)c1OCC, the inhibition rises from 8.23% to 19.3%.

Compared with CC[C@H](C)C(=O)N[C@H]1CCCN1C(=O)/C=C/c1ccccc1, O=S(=O)(/C=C/c1ccccc1)N1CCNCC1 is higher in inhibition: -0.774% for the first, 7.28% for the second.

First: Cc1ccc2c(c1)N(CCCC(=O)NCc1cccnc1)C(=O)CO2
Second: CC1Cc2ccccc2N1CC(=O)Nc1ccc2c(c1)OC(F)(F)O2 (stereo unspecified)
The inhibition of the first is lower: -19.6% for the first, 20.8% for the second.

First: COc1ccc(CNC(=O)C[C@H]2C[C@H](C(=O)N3CCOCC3)[C@@]3(CCC4CCCC4)c4[nH]c5ccc(Cl)cc5c4CCN3C2=O)cc1OC
Second: CCN1C(=O)[C@@H]2[C@@H](c3ccc(-c4cccc(Cl)c4)cc3)N3CCC[C@@]3(C(=O)OC)[C@@H]2C1=O
The inhibition of the first is lower: 17% for the first, 30.1% for the second.

Compared with CN1CCc2c(sc3c2c(NCc2ccco2)nc2nnnn23)C1, O=C(CSc1nnc(-c2cccs2)n1Cc1ccco1)c1ccc2c(c1)OCO2 is lower in inhibition: 21.9% for the first, -3.98% for the second.

Going from O=C(Cc1ccc2c(c1)CCCC2)Nc1ccccc1Cl to Cc1c(NC(=O)Nc2ccccc2Cl)sc(=S)n1C, the inhibition rises from 10.5% to 12%.

Compared with CN=C1C=C/C(=N/N=c2\ccn(O)cc2C)C=C1C, CC(C)(C)c1cnnn1-c1ccc([N+](=O)[O-])cc1 is lower in inhibition: 16.6% for the first, 12% for the second.

Going from Cc1cc(-c2ccc(S(=O)(=O)N3CCN(c4cccc(C(F)(F)F)c4)CC3)s2)on1 to Cc1ccc(C)c(N2CCN(S(=O)(=O)c3c(C)[nH]c(C)c3C(=O)N3CCCC3)CC2)c1, the inhibition falls from -2.35% to -8.05%.

Going from COC(C[C@@H]1O[C@@H]1C(=O)[C@H](C)OCc1ccccc1)OC to COC(C[C@H](O)CC(=O)[C@@H](C)OCc1ccccc1)OC, the inhibition rises from -17.2% to 7.97%.

Going from N#Cc1ccc(CSc2ncccn2)cc1 to CC1CCCCC1NC(=O)COc1ccc(C#N)cc1 (stereo unspecified), the inhibition rises from -2.68% to -1.06%.

First: O=C1CSC2=NCN(c3ccccc3)CN12
Second: O=C(CN1CCN(c2ccccc2)CC1)Nc1ccc(F)cc1
The inhibition of the first is lower: -4.56% for the first, -0.126% for the second.

Compared with Cc1nc(NC(=O)C2CCCCC2)sc1C, O=C(NCC1CCCO1)c1cc2c(s1)CCCC2 (stereo unspecified) is lower in inhibition: 25.4% for the first, -4.36% for the second.

First: CCOC(=O)c1c(NC(=O)C2CC=CCC2C(=O)O)sc(C)c1CC (stereo unspecified)
Second: CCOC(=O)c1ccc(NNC(C)=O)c([N+](=O)[O-])c1
The inhibition of the first is higher: 15.4% for the first, 9.84% for the second.

First: COc1ccc(-c2cc3ncccc3cn2)cc1
Second: CC(C)Oc1ccc(Cc2n[nH]c(=S)n2Cc2ccccc2)cc1Cl
The inhibition of the first is higher: 8.87% for the first, -6.21% for the second.

Going from CC(=O)NC(Cc1ccccc1)C(=O)NC1CCN(c2ncccc2[N+](=O)[O-])CC1 (stereo unspecified) to C[N+]1(CC(O)COc2ccccc2)CCN(C(=O)c2ccc([N+](=O)[O-])cc2)CC1 (stereo unspecified), the inhibition falls from 10.4% to -0.233%.

First: O=C1CCCc2c1[nH]c1ccc(Br)cc21
Second: O=C(CCCOc1ccc(Cl)cc1Cl)NNC(=O)C1CCC1
The inhibition of the first is higher: 13.5% for the first, 5.85% for the second.

Going from C/C(=N\N1CCN(Cc2ccc(C)cc2)CC1)c1ccco1 to O=C(CN1CCN(c2ccc(F)cc2)CC1)Nc1ccccc1, the inhibition rises from -7.59% to 11.6%.

First: CCCCOC(=O)CCCc1ccc([N+](=O)[O-])cc1[N+](=O)[O-]
Second: O=C(CS(=O)(=O)c1ccccc1)Nc1ccc(S(=O)(=O)Nc2ccccn2)cc1
The inhibition of the first is higher: 28.7% for the first, 0.086% for the second.

For N/C(=N\S(=O)(=O)c1cc(C(F)(F)F)cc(C(F)(F)F)c1)c1cccs1, the inhibition was 5.1%.

In the case of Cc1nn2c(c1-c1ccccc1)N=C(c1ccco1)CC2c1ccccc1 (stereo unspecified), the inhibition is reported as 45.5% (active).
With COc1ccccc1CNC(=O)c1ccc(SC)cc1OC the inhibition was 41.4% (active).
In the case of Cc1cc(C)nc(S/C=C/C(=O)c2ccccc2)n1, the inhibition is reported as 62.9% (active).
For COc1ccc2c(c1)c(C(=O)N/N=C/c1cccs1)c(C)n2C, the inhibition was 44.8% (active).
With COc1ccc(/C=C/C2=CC(C)(C)NC(=S)N2)c(OC)c1 the inhibition was 42.8% (active).
With CCOC(=O)C1(S(=O)(=O)c2ccccc2)CCN(Cc2ccccc2)CC1 the inhibition was 41.1% (active).
For CCOC(=O)C1Sc2[nH]c(=O)sc2C(c2ccc(Cl)cc2)C1C(=O)OCC (stereo unspecified), the inhibition was 48.6% (active).
In the case of CSc1nnc2ccc(-c3ccc(C)cc3)nn12, the inhibition is reported as 45.7% (active).
In the case of CCOc1cc(-c2conc2N)cc(OCC)c1OCC, the inhibition is reported as 41.9% (active).
In the case of O=C(Nc1ccccc1Cl)/C(Cl)=C(\Cl)S(=O)c1ccccc1 (stereo unspecified), the inhibition is reported as 78.1% (active).
For COC(C/C=C/C(=O)[C@@H](C)OCc1ccccc1)OC, the inhibition was 54.5% (active).
In the case of O=C1C=CC(=O)N1c1ccc(N2CCCCC2)cc1, the inhibition is reported as 93% (active).
In the case of N#Cc1ccc(CSc2nnc(-c3ccccn3)n2-c2ccc(Cl)cc2)cc1, the inhibition is reported as 40% (active).
With COc1ccc(-c2cc(C3CCN(c4ncccc4[N+](=O)[O-])CC3)[nH]n2)cc1 the inhibition was 49.2% (active).
In the case of COC(=O)c1cc(S(=O)(=O)N2CCN(c3cc(C)ccc3C)CC2)c[nH]1, the inhibition is reported as 41.6% (active).
With O=C(CN1CCN(c2ccc(F)cc2)CC1)Nc1cccc(C(F)(F)F)c1 the inhibition was 41.1% (active).
For Cn1c(CCCOc2ccc(Cl)cc2Cl)n[nH]c1=S, the inhibition was 47.8% (active).
For CCOC(=O)C/C(C)=N\Nc1ccc([N+](=O)[O-])cc1[N+](=O)[O-], the inhibition was 44.5% (active).
In the case of Cc1nn(Cc2ccc(Cl)c(Cl)c2)c(C)c1NC(=O)c1cc(C2CC2)on1, the inhibition is reported as 57% (active).
